In general, AC50 refers to the midpoint of the concentration-response curve, whichever way the signal moves.

Calls of active or inactive are those of the source. Rule for the calls: active = hit-call score of the fitted dose curve at least 0.9, where 1 is the maximum; inactive = score below 0.9.

The nature of test [1]: ATG_CRE_CIS: Attagene CIS-FACTORIAL HepG2 Assay for human cAMP Responsive Element (CRE) binding protein 3 (AID 2282926). Particulars: HepG2 CRE cis-reporter, Attagene multiplexed mRNA; actives raise or lower the signal. The method, boiled down:
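Readout: fluorescently labelled reporter transcripts resolved by capillary electrophoresis after RT-PCR, taken 24 h post-dosing in transfected HepG2. Endogenous transcription factor activity drives each cis-element reporter; gain or loss of signal fitted relative to DMSO control.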

The target of test [2] is CCAAT/enhancer-binding protein beta (Homo sapiens) (UniProt P17676). Briefly: ATG_C_EBP_CIS: Attagene CIS-FACTORIAL HepG2 Assay for human CCAAT/Enhancer Binding Protein (C/EBP) beta (AID 2282927). Particulars: HepG2 Attagene cis-factorial transcription factor reporter; actives raise or lower the signal. The method, boiled down:
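Endogenous transcription factor activity in human liver HepG2 cells is inferred from induction of a CEBPB-linked reporter mRNA. Exposure lasts 24 h; activity is fitted in both directions relative to DMSO.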

Test [3] in a line: ATG_CMV_CIS: Attagene CIS-FACTORIAL HepG2 Assay for human CMV (Internal Marker) (AID 2282928).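 Note: endpoint acts as a background internal control marker rather than a target.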 The settings on record: HepG2 CMV promoter reporter, transcription factor profiling; actives raise or lower the signal. An outline of the steps: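 Readout: fluorescent reporter cDNA fragments separated by capillary electrophoresis after RT-PCR and HpaI cut. Cells: HepG2 carrying transfected cis-promoter reporter constructs, dosed 24 h. Endpoint serves as background internal-marker control, fit bidirectionally versus DMSO.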

Test [4] in a line: ATG_DR4_LXR_CIS: Attagene CIS-FACTORIAL HepG2 Assay for human Liver X Receptor (LXR), DR4 submotif (AID 2282929). The settings on record: HepG2 Attagene DR4 cis-reporter, mRNA transcription; actives raise or lower the signal. The method, boiled down: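 Measures endogenous transcription factor activity via a DR4-driven reporter transcript in human HepG2 cells. Compounds incubated 24 h; mRNA quantified by RT-PCR and capillary electrophoresis, analysed as gain or loss of signal versus DMSO.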

The target of test [5] is Aryl hydrocarbon receptor (Homo sapiens) (UniProt P35869). Briefly: ATG_Ahr_CIS: Attagene CIS-FACTORIAL HepG2 Assay for human Aryl Hydrocarbon Receptor (Ahr) (AID 2282930). Particulars: HepG2 AhR cis-factorial reporter transcription; actives raise or lower the signal. The method, boiled down: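 Transient MRTU transfection of HepG2 → 24 h compound exposure → total RNA, oligo(dT) RT → PCR, 6-FAM extension, HpaI cut → CE fluorescence. DMSO = baseline; bidirectional curve fit.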
Aryl hydrocarbon receptor (Homo sapiens), sequence (P35869 whole entry, looked up): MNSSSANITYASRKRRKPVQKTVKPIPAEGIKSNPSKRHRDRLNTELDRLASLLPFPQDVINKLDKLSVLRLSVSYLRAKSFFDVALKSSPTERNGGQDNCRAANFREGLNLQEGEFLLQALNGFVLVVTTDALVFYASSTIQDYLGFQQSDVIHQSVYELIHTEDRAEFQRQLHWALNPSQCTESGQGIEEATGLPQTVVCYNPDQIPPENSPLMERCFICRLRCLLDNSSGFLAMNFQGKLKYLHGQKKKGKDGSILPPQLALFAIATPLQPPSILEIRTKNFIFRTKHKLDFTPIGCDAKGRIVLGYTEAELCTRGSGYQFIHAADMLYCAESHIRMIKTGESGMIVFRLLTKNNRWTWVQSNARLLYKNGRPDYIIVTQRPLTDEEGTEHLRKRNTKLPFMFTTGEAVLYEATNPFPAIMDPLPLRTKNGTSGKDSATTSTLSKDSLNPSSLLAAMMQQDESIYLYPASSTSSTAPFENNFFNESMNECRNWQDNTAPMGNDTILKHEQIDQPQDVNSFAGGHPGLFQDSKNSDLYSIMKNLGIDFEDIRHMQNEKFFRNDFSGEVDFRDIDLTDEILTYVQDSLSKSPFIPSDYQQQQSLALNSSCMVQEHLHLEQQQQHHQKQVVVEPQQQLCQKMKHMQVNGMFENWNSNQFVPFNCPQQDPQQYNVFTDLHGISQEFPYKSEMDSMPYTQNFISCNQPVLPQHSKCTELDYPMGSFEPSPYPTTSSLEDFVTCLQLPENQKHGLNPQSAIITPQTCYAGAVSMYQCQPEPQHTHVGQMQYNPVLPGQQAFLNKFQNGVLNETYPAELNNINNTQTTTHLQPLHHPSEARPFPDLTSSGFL

Test [6] can be described thus: ATG_AP_1_CIS: Attagene CIS-FACTORIAL HepG2 Assay for human Activator Protein 1 (AP-1) (AID 2282931). The settings on record: HepG2 Attagene cis-factorial AP-1 reporter mRNA; actives raise or lower the signal. The method, boiled down: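 Bidirectional concentration-response fitting against DMSO controls. Underlying signal: reporter mRNA from cis-promoter constructs in transiently transfected HepG2, measured after 24 h by RT-PCR and capillary electrophoresis.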

Test [7] in a line: ATG_AP_2_CIS: Attagene CIS-FACTORIAL HepG2 Assay for human Activator Protein 2 (AP-2) (AID 2282932). Particulars: HepG2 AP-2 cis-reporter, Attagene transcription factor profiling; actives raise or lower the signal. An outline of the steps: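 Endogenous transcription factor activity is reported through transfected multiplex reporter constructs in HepG2, after 24 h of compound exposure. Transcripts were quantified by RT-PCR and capillary electrophoresis of fluorescent fragments. Bidirectional fit against DMSO.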

Test [8] can be described thus: ATG_BRE_CIS: Attagene CIS-FACTORIAL HepG2 Assay for human Bone Morphogenetic Protein (BMP) Response Element (BRE) (AID 2282933). The settings on record: HepG2 BMP response element reporter, Attagene transcription factor profiling; actives raise or lower the signal. The method, boiled down:
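HepG2 cells transiently transfected with multiplexed cis-element reporter units were dosed with chemical for 24 h. Reporter mRNA was measured by RT-PCR with fluorescent labelling, HpaI digestion and capillary electrophoresis; bidirectional fitting relative to DMSO.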

The target in test [9] is Retinoic acid receptor alpha (Homo sapiens) (UniProt P10276). Nature of the test: ATG_DR5_RAR_CIS: Attagene CIS-FACTORIAL HepG2 Assay for human Retinoic Acid Receptor Alpha (RARE), DR5 submotif (AID 2282934). Particulars: HepG2 Attagene cis-factorial RARE DR5 reporter, mRNA; actives raise or lower the signal. An outline of the steps:
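Transient MRTU transfection of HepG2; 24 h compound treatment; TriZol RNA, oligo(dT) RT, PCR, FAM labelling, capillary electrophoresis. Bidirectional fit vs DMSO. Endogenous TF activity at DR5 RARE.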

Test [10] has as its target Transcription factor E2F1 (Homo sapiens) (UniProt Q01094). Briefly: ATG_E2F_CIS: Attagene CIS-FACTORIAL HepG2 Assay for human E2F Transcription Factor 1 (AID 2282935). The settings on record: HepG2 Attagene cis-reporter, E2F reporter RNA transcripts; actives raise or lower the signal. An outline of the steps:
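Gain or loss of reporter transcript, fitted against DMSO, reflects E2F1-driven transcription. Transiently transfected HepG2 dosed 24 h before RNA isolation. Quantified by fluorescent RT-PCR products separated by capillary electrophoresis.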

Test [11] in a line: ATG_E_Box_CIS: Attagene CIS-FACTORIAL HepG2 Assay for human Enhancer Box (E-box) (AID 2282936). The settings on record: HepG2 E-box cis-reporter transcription, actives raise or lower the signal. The method, boiled down: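 E-box-driven reporter transcripts measured in transiently transfected HepG2 after 24 h exposure: RNA reverse-transcribed, PCR-amplified, fluorescently labelled, digested and resolved by capillary electrophoresis. Gain or loss relative to DMSO.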

The nature of test [12]: ATG_M_61_CIS: Attagene CIS-FACTORIAL HepG2 Assay for M61 Transcription Factor (Internal Marker) (AID 2282937). Particulars: HepG2 Attagene CIS-FACTORIAL M61 internal marker reporter; actives raise or lower the signal. The method, boiled down: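 Fluorescence from labelled cDNA fragments, separated by capillary electrophoresis, quantifies reporter induction. HepG2 cells bearing transiently transfected cis-promoter MRTUs were incubated with test chemical for 24 h; DMSO defined baseline for gain/loss fitting.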

Test [13] in a line: ATG_EGR_CIS: Attagene CIS-FACTORIAL HepG2 Assay for human Early Growth Response 1 (EGR1) (AID 2282938). The settings on record: HepG2 Attagene CIS-FACTORIAL EGR reporter mRNA; actives raise or lower the signal. An outline of the steps: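 Cell-based multiplex transcription assay: HepG2 carrying transfected cis-element reporter units, 24 h chemical treatment. Fluorescence from capillary electrophoresis of RT-PCR products gives mRNA levels; fitting is bidirectional relative to DMSO.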

Test [14] can be described thus: ATG_M_19_CIS: Attagene CIS-FACTORIAL HepG2 Assay for M19 Transcription Factor (Internal Marker) (AID 2282939). The settings on record: HepG2 Attagene CIS-FACTORIAL M19 internal marker reporter; actives raise or lower the signal. The method, boiled down: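 HepG2 cells transiently transfected with cis-regulated multiple reporter transcription units were dosed for 24 h; reporter mRNA was quantified by RT-PCR, 6-FAM primer-extension labelling, HpaI digestion and capillary electrophoresis, with bidirectional fitting against DMSO baseline.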

Test [15] is described as follows: ATG_Ets_CIS: Attagene CIS-FACTORIAL HepG2 Assay for human Erythroblast Transformation Specific (ETS) (AID 2282941). The settings on record: HepG2 ETS cis-reporter transcription, actives raise or lower the signal. An outline of the steps:
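RT-PCR/capillary electrophoresis fluorescence read-out of reporter mRNA; HepG2 transient multi-reporter transfection; 24 h compound exposure; gain or loss of signal fitted bidirectionally relative to DMSO.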

The target in test [16] is Hepatocyte nuclear factor 3-beta (Homo sapiens) (UniProt Q9Y261). Briefly: ATG_FoxA2_CIS: Attagene CIS-FACTORIAL HepG2 Assay for human Forkhead box A2 (FOXA2) (AID 2282942). Particulars: HepG2 cis-reporter transcription factor activity, 24 h; actives raise or lower the signal. An outline of the steps: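 In transiently transfected human HepG2 cells, promoter-driven reporter mRNA levels after 24 h chemical exposure are determined via RT-PCR with capillary electrophoresis. DMSO serves as baseline for bidirectional fitting.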
Hepatocyte nuclear factor 3-beta (Homo sapiens), sequence (Q9Y261 whole entry, looked up): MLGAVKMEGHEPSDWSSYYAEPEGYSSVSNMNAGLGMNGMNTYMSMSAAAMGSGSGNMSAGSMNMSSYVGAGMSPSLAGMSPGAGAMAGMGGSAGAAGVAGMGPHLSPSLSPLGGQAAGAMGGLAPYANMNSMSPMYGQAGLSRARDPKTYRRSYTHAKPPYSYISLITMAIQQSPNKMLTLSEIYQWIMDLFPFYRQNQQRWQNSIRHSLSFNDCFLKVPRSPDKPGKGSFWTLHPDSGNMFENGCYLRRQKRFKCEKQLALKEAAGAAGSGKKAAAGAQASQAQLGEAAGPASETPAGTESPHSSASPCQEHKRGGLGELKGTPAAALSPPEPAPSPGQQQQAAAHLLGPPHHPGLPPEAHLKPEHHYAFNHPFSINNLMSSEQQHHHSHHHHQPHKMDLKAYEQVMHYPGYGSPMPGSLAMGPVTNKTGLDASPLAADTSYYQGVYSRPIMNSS

Test [17] in a line: ATG_FoxO_CIS: Attagene CIS-FACTORIAL HepG2 Assay for human Forkhead box O (FoxO) (AID 2282943). Particulars: HepG2 Attagene cis-reporter, FoxO element, mRNA; actives raise or lower the signal. The method, boiled down:
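HepG2, transient MRTU transfection (cis element, endogenous TFs). Dose 24 h. TriZol RNA → oligo(dT) RT → PCR → 6-FAM primer extension → HpaI cut → CE. Gain/loss vs DMSO.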

Test [18] in a line: ATG_GATA_CIS: Attagene CIS-FACTORIAL HepG2 Assay for human GATA Binding Protein (AID 2282944). The settings on record: HepG2 GATA cis-element reporter, Attagene multiplex mRNA; actives raise or lower the signal. An outline of the steps: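 HepG2 cells transiently transfected with multiplexed cis-element reporter units reflecting endogenous transcription factor activity; reporter mRNA measured after 24 h dosing by RT-PCR, 6-FAM labeling, HpaI digestion and capillary electrophoresis. Bidirectional fitting versus DMSO baseline.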

Test [19] can be described thus: ATG_GLI_CIS: Attagene CIS-FACTORIAL HepG2 Assay for human Zinc Finger Protein GLI1 (AID 2282945). Particulars: HepG2, Attagene cis-factorial reporter mRNA, GLI element; actives raise or lower the signal. The method, boiled down:
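Bidirectional curve fits relative to DMSO, using reporter mRNA levels from RT-PCR plus capillary electrophoresis. Cells were HepG2 transiently carrying cis-regulated reporter constructs, harvested 24 h after dosing.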

Transcription factor E2F1 (Homo sapiens), sequence (Q01094 whole entry, looked up): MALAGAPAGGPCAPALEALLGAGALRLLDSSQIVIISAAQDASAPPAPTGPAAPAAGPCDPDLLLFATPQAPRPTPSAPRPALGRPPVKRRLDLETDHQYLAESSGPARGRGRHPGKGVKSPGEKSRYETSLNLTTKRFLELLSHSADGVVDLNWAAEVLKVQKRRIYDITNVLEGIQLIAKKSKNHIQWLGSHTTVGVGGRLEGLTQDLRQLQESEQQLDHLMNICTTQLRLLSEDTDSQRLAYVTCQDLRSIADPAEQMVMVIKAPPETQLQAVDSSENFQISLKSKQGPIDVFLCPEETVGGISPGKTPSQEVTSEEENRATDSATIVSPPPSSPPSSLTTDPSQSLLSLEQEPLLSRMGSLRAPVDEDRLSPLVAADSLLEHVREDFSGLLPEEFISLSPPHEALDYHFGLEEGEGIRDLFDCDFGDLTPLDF
CCAAT/enhancer-binding protein beta (Homo sapiens), sequence (P17676 whole entry, looked up): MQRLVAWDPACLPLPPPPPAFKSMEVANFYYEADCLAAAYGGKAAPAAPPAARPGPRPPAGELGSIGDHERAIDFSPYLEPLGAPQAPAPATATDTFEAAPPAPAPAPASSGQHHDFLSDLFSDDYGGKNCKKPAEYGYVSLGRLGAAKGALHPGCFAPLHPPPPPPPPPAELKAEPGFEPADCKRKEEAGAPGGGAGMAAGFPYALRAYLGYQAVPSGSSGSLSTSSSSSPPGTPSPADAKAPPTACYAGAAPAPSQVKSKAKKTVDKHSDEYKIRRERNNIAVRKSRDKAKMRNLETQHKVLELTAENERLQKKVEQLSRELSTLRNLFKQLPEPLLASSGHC
Retinoic acid receptor alpha (Homo sapiens), sequence (P10276 whole entry, looked up): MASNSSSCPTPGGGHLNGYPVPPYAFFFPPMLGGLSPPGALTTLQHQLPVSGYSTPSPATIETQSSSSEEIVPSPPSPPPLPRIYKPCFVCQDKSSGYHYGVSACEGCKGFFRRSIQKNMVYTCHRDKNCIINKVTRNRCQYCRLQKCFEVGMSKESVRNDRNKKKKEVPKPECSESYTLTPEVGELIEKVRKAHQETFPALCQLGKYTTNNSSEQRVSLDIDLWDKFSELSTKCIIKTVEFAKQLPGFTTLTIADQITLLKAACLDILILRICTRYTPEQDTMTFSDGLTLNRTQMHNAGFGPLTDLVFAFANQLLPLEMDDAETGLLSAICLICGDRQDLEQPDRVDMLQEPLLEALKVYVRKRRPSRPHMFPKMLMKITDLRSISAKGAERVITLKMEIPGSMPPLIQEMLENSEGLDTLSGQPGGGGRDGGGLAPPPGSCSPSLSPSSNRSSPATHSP

In the case of `NCCNc1cccc2ccccc12`, the AC50 in [1] is 170 µM (active); in test [2] it was 169 µM (active); in test [5], 7.19 µM (active); in test [7], 100 µM (active); in [11], 176 µM (active); in [13], 141 µM (active). For the same compound, the outcome in test [3], in test [4], in [6], in test [8], in test [9] and in test [10] was inactive. The result in [12], in test [14], in test [15], in [16], in test [17] and in test [18] was inactive. Also, in test [19], the compound was called inactive.
With `O=C(c1ccccc1)C(O)c1ccccc1` (centres undefined), the outcome in test [1], in test [2], in test [3], in [4], in test [5] and in [6] was inactive. The outcome in test [7], in test [8], in [9], in test [10], in test [11] and in test [12] was inactive. Further, the result in test [13], in test [14], in test [15], in test [16] and in test [17] was inactive.
As for `OC[C@H]1O[C@@H]2O[C@H]3[C@H](O)[C@@H](O)[C@@H](O[C@H]4[C@H](O)[C@@H](O)[C@@H](O[C@H]5[C@H](O)[C@@H](O)[C@@H](O[C@H]6[C@H](O)[C@@H](O)[C@@H](O[C@H]7[C@H](O)[C@@H](O)[C@@H](O[C@H]8[C@H](O)[C@@H](O)[C@@H](O[C@H]9[C@H](O)[C@@H](O)[C@@H](O[C@H]1[C@H](O)[C@H]2O)O[C@@H]9CO)O[C@@H]8CO)O[C@@H]7CO)O[C@@H]6CO)O[C@@H]5CO)O[C@@H]4CO)O[C@@H]3CO`, the result in [1], in test [2], in [3], in [4], in [5] and in test [6] was inactive. Moreover, the compound was classed as inactive in test [7], in test [8], in test [9], in [10], in test [11] and in test [12]. The compound was called inactive in test [13], in test [14], in test [15], in test [16], in test [17] and in test [18]. Moreover, the result in [19] was inactive.
Consider `CC(C)(N=C=O)c1cccc(C(C)(C)N=C=O)c1`, for which the compound was classed as inactive in test [1], in test [2], in [3], in test [4], in test [5] and in test [6]. Moreover, the outcome in test [7], in test [8], in test [9], in test [10], in test [11] and in test [12] was inactive. Moreover, the compound was called inactive in test [13], in test [14], in [15], in [16], in test [17] and in test [18]. In addition, the compound was called inactive in test [19].
